# The sample as a whole holds a higher share of hits than the screen did.
# Tg IFNy HTS: inhibitors of Toxoplasma gondii growth with IFN-gamma; activity change, negative = inhibition, % (test concentration not listed); Toxoplasma gondii growth in IFN-gamma-treated host cells; stronger effect = lower value; actives 3.8% (n = 69,000); in the data active = activity change below about -70%, passing the limit was not always enough;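 note: host cells are HeLa cells infected with Toxoplasma gondii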
# Numbers without * were called inactive; ! = not active in a repeat.
SMILES,Tg IFNy HTS
CCC(C)C(=O)Nc1nnc(CC(C)C)s1 (centres undefined),-14.0
O=C(c1cn[nH]n1)N1CCC(c2c(-c3ccccc3)[nH]c3ccccc23)CC1,9.2
O=C(CCC1CCCC1)N1CCc2c([nH]c3ccccc23)C1c1ccc(Cl)cc1 (centres undefined),-106.3*
CS(=O)c1ccc(-c2nc(-c3ccc(F)cc3)c(-c3ccncc3)[nH]2)cc1 (centres undefined),-90.1*
O=c1[nH]c(=O)n([C@H]2C[C@H](O)[C@@H](CO)O2)cc1C(F)(F)F,-77.2*!
CS(=O)(=O)c1ccc(CN2C[C@H]3C[C@H](O)[C@H](O)C[C@H]3C2)cc1,7.4
O=C(c1ccoc1)N1CCC2(CC1)CC(OCc1ccccn1)CO2 (centres undefined),0.5
CCc1cc(C(C)Nc2nc(-c3cccnc3)nc3c2CNC3)on1 (centres undefined),-88.2*
O=C(Nc1ccc(F)cc1)c1cccnc1Oc1ccccc1,-31.2
O=C(CCCn1c(=S)[nH]c2cc3c(cc2c1=O)OCO3)N1CCC(O)(c2cccc(C(F)(F)F)c2)CC1,-57.2
O=C(O)CNS(=O)(=O)c1ccc(-c2ccccc2)cc1,-3.4
COc1ccc(-c2nc(C)c(CCNS(=O)(=O)c3ccc(OC)c(OC)c3)s2)cc1,474.8
Cc1ccc(NC(=O)CC(=O)N2C[C@@H](C)O[C@@H](C)C2)cc1Cl,1.9
O=S(=O)(Nc1ccccc1N1CCOCC1)c1cccc2nonc12,-44.5
O=C(Nc1cccc(-n2cnnn2)c1)c1ccccc1,2.2
Cc1n[nH]c(C)c1Cc1nc(CN2CCN(C)CC2)no1,16.4
COc1ccc(F)c(F)c1-c1nccn1C(C)Cn1nc(C)cc1C (centres undefined),0.2
CCCCCCCCCCCCCCCC[n+]1ccccc1,-90.8*
CCc1ccc(S(=O)(=O)N2Cc3c(CN4CCCCC4)nn(C)c3C2)cc1,3.5
COC1CC2CC1CN2C(=O)c1cccc(C#N)c1 (centres undefined),84.0
CCOC(=O)C1CCN(S(=O)(=O)c2cc3c4c(c2)CCC(=O)N4CCC3)CC1,32.7
CC1N(c2cnn(C)c2)C(=O)COC12CCN(S(C)(=O)=O)CC2 (centres undefined),14.0
CN(Cc1nccn1C)c1ccc(-c2nccn2C)nn1,-2.8
O=C(c1ccc2c(c1)OCO2)N1CCc2c([nH]c3ccccc23)C1c1ccc(F)cc1 (centres undefined),-109.4*
COc1ccc2c(c1)O[C@H]1c3ccc(OC)cc3OC[C@@H]21,-20.5
SMILES,Tg IFNy HTS
CC(C)N1C2CCN(C(=O)c3ccc[nH]3)CC2C[C@H]1CN1CCCC1 (some centres undefined),8.9
Cc1ccc2c(c1)NC1(CCN(S(=O)(=O)c3ccc(C)c(C)c3)CC1)c1cccn1-2,28.9
COc1ccc(N=Nc2c(O)[nH]c(=O)[nH]c2=O)cc1,19.3
Cc1nc2ccc(C(=O)O)cc2nc1C,6.1
COCCN1C(=O)CCc2cc(NS(=O)(=O)c3ccc(Br)cc3)ccc21,6.7
Cc1cc2c(=O)[nH]nc(N)c2c(Sc2ccc(Cl)cc2)n1,51.6
O=C(Cn1ncc2c(N3CCCC3)ncnc21)NCc1ccc(Br)cc1,61.2
CCC(C(=O)NCc1cc(Cl)c2c(c1)OCCCO2)n1nc(C)cc1C (centres undefined),9.9
CCn1nc(C)cc1C(=O)N1CC[C@H](OC)[C@@H]2CN(CC3CC3)C[C@@H]21,-2.4
CCCc1cc(N2CCCC(Nc3ccc4c(c3)OCCO4)C2)nc(C)n1 (centres undefined),3.9
C=CC(=O)Nc1cccc(Nc2nc(Nc3ccc(Oc4ccnc(C(=O)NC)c4)cc3)ncc2F)c1,-77.9*
Clc1ccc(-c2nc(NC3CCCCC3)c3ccccc3n2)cc1,-17.6
Cn1cc(S(=O)(=O)Nc2ccc(C(O)CN3CCCCC3)cc2)c(=O)n(C)c1=O (centres undefined),9.7
CN1CCCN=C1COC(=O)C(O)(c1ccccc1)C1CCCCC1 (centres undefined),-74.4*!
Cc1ccc2c(c1C)-n1cccc1C1(CCN(S(=O)(=O)c3cccc(Cl)c3)CC1)N2,22.6
CC(Cc1cnccn1)n1cc(-c2ccnc3ccccc23)nn1 (centres undefined),-10.6
CCOc1ccc(CNC(=O)Cn2ncc3c(N4CCC(C)CC4)ncnc32)cc1OCC,189.4
CN(Cc1cc2cc(F)ccc2[nH]1)Cc1nccn1C,0.4
COc1ccc(N2CCN(Cc3ccc4nonc4c3)C(C)C2)cc1 (centres undefined),4.0
CCc1cn[nH]c1C1CCN(c2noc(-c3ccccc3)n2)CC1,9.0
COc1cc(CNc2ccc(N3CCOCC3)cc2)ccc1OCc1ccccc1F,-16.9
CCCN1CCN(C(=O)c2nc(-c3ccc(C)cc3)n3c2CCCCC3)CC1,239.7
COc1cc2ncnc(Nc3ccc(Cl)cc3F)c2cc1OC,-82.3*
Cc1nn(C)c(C)c1CNC(=O)Nc1csc2ccccc12,-64.2
COc1cc(OC)nc(/C=C/c2ccccc2)n1,-12.9
SMILES,Tg IFNy HTS
C#CCN1C(C)=C(C(=O)OC)C(c2cccc([N+](=O)[O-])c2)C(C(=O)OCC)=C1C (centres undefined),15.2
COCCN(C)C(=O)c1ncn2c(C3CCN(C(C)C)CC3)ccnc12,-47.1
Cc1cccc(NC(=O)c2nnn(Cc3nc(-c4ccc(OC(C)C)cc4)oc3C)c2C)c1C,-89.1*
CC(=O)N1c2ccc(S(=O)(=O)N3CCC4(CC3)Nc3cc(F)ccc3-n3cccc34)cc2CC1C (centres undefined),-59.1
CC(=O)[C@H]1CC[C@H]2[C@@H]3CCC4=CC(=O)CC[C@]4(C)[C@H]3[C@H](O)C[C@]12C,-5.9
CN(C)c1ccc2c(c1)CN(C(=O)c1cccnc1)C2c1cnco1 (centres undefined),4.2
COc1ccc([C@@H]2C[C@H](NC(C)=O)C[C@H](CC(C)C)O2)c(OC)c1OC,-0.7
CCc1cc(-c2cccc3ccnn23)ccc1NC(C)=O,7.0
Cc1nc(-c2cccc(F)c2)sc1CCNC(=O)C(=O)Nc1cccc(Cl)c1,-16.1
C=CCN(Cc1ccc(F)cc1)Cc1ccc(OC)c(O)c1,-1.9
CCOCC1CN(Cc2nc(C)cs2)Cc2ncn(C)c21 (centres undefined),0.8
Cc1cc(OCc2nc3ccccc3[nH]2)ccc1C(C)C,-86.6*
CO[C@@H]1CN(C)C(=O)c2ccc(NC(=O)c3nc4ccccc4s3)cc2OC[C@@H](C)N(Cc2cccnc2)C[C@@H]1C,-112.5*
COc1ccc(NC(=O)Cn2c(=O)cc(C(=O)N3CCCC3)c3ccccc32)cc1Cl,9.4
C[C@@H]1CCCCO[C@@H](CN(C)C(=O)c2ccncc2)[C@@H](C)CN([C@H](C)CO)C(=O)c2cc(NS(=O)(=O)c3cccs3)ccc2O1,11.8
CCS(=O)(=O)N1CCC2(CC1)OC(C(=O)N(C)C)c1ccccc12 (centres undefined),-45.9
Cn1c(=O)n(C)c2cc(NC(=O)CSc3ncc(C#N)c(N)n3)ccc21,50.2
CCC(=O)NCCc1csc(C2CCCN(C(=O)/C=C/c3cccc(Cl)c3)C2)n1 (centres undefined),-78.7*
Cc1nccn1CCN(C)c1nc(C(C)(C)C)nc2c1cnn2C,-11.6
Cc1ccc(CN2CC[C@@H](OCc3ccccn3)[C@@H]3OCC[C@H]32)cc1,2.8
Cc1ccc(C(=O)Nc2c(C(=O)N3CCCC3)[nH]c3ccccc23)cc1,18.3
C=C(NC(=O)C(=C)NC(=O)c1csc(C2=N[C@@H]3c4csc(n4)[C@H]4NC(=O)c5csc(n5)[C@H]([C@](C)(O)[C@@H](C)O)NC(=O)[C@H]5CSC(=N5)/C(=C/C)NC(=O)[C@H]([C@@H](C)O)NC(=O)c5csc(n5)[C@]3(CC2)NC(=O)[C@H](C)NC(=O)C(=C)NC(=O)[C@H](C)NC(=O)[C@H]([C@@H](C)CC)N[C@@H]2C=Cc3c([C@H](C)O)cc(nc3[C@H]2O)C(=O)O[C@@H]4C)n1)C(N)=O,-72.4*
CCCCc1nc2ccccc2c(=O)n1NC(=O)c1c(O)c2ccccc2n(CCC)c1=O,-113.8*
c1csc(-c2nc(N3CCCCC3)ncc2-c2ccncc2)c1,-97.8*
O=C(c1cccc(F)c1)N1CCc2c([nH]c3ccccc23)C1c1ccc(Cl)cc1 (centres undefined),-52.5
COC(=O)c1c(NC(C)c2ccccc2)c2cccc(Cl)c2[nH]c1=O (centres undefined),-19.4
Cc1ccc(-c2nc(Cn3nnc(C(=O)NCc4ccc(C)o4)c3C)c(C)o2)cc1,-52.4

# Bioassay records (PubChem)
